What is called AC50 is the concentration at which the activity in the assay is half-maximal.

Where “and” joins values, the source holds several entries; their conditions need not be identical. Equal values may be shown once. Records with an inconclusive call do not appear. A structure can be active in one record and inactive in another. Calls of active or inactive are those of the source. How the source made its calls, unless noted: active means hit-call score of the fitted dose curve at least 0.9, where 1 is the maximum; inconclusive means response in the unintended direction; inactive means score below 0.9.

AC50 and outcome data for 16 compounds are collected here from PubChem BioAssay (EPA / NIEHS).

Assay [1] has as its system Thyroperoxidase (TPO), gene 54314. Put plainly: CCTE_Simmons_AUR_rTPO: CCTE's Amplex UltraRed Assay for Thyroperoxidase (TPO) Inhibition, Simmons Lab (AID 2283662).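 On AC50: potency for loss of signal meaning inhibition of peroxidase activity.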 An outline of the steps: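 Rat thyroid microsomes (5 ug protein) with 25 uM Amplex UltraRed and 300 uM H2O2 in 200 mM phosphate buffer, 30 min at 37C in dark; fluorescence 544/590 nm. Eight concentrations, 5 nM–87.5 uM final, 0.5% DMSO, triplicate biological replicates.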

A short description of assay [2]: CCTE_Simmons_CellTiterGLO_HEK293T: Viability Assessment in CCTE's Assays for Thyroperoxidase (TPO) Inhibition, Simmons Lab (AID 2283665).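 On AC50: cells exposed to compound for 24 h before readout; actives reduce ATP signal below DMSO vehicle meaning cytotoxicity.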 A digest of the protocol: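 ATP depletion measured in HEK293T cells after 24 h dosing (8 concentrations, 5 nM–87.5 uM final; DMSO 0.5%) using CellTiter-Glo luminescence; curves fit for loss of signal against DMSO baseline.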
(Cellular ATP, detected with luciferase, serves as a proxy for viable cell number.)

The nature of assay [3]: Tanguay_ZF_120hpf_JAW_legacy: (Legacy) Oregon State University Tanguay Lab 120 Hour Post-fertilization zebrafish Assay for Jaw Malformation (AID 2283638). An outline of the steps: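 Steps: dechorionate 4 hpf embryos (pronase); plate 1/well at 6 hpf; add test chemical, 0.64% DMSO final; seal, cover, hold at 28C statically to 120 hpf; score jaw defect presence/absence microscopically. Dead embryos not scored.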

Assay [4] is described as follows: Tanguay_ZF_120hpf_OTIC_legacy: (Legacy) Oregon State University Tanguay Lab 120 Hour Post-fertilization zebrafish Assay for Otic Vesicle Malformation (AID 2283639). A digest of the protocol:
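Wild-type zebrafish larvae, whole-embryo exposure from early stage to 120 hpf at 28C. Binary brightfield scoring of otic vesicle morphology, fitted in the positive direction against the DMSO baseline.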

The nature of assay [5]: Tanguay_ZF_120hpf_PE_legacy: (Legacy) Oregon State University Tanguay Lab 120 Hour Post-fertilization zebrafish Assay for Pericardial Edema (AID 2283640). A digest of the protocol:
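Embryos from wild-type 5D adults were staged, then dosed in 0.64% DMSO. They were kept sealed in the dark at 28C until 120 hpf. Pericardial edema was then recorded as present or absent.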

Assay [6] in a line: Tanguay_ZF_120hpf_BRAI_legacy: (Legacy) Oregon State University Tanguay Lab 120 Hour Post-fertilization zebrafish Assay for Brain Malformation (AID 2283641). An outline of the steps: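 Wild-type 5D larvae, static waterborne exposure to 120 hpf, 28C, 0.64% v/v DMSO. Brightfield scoring of brain defects, binary; dead embryos excluded. Positive ctrl 5uM trimethyltin chloride.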

Assay [7] is described as follows: Tanguay_ZF_120hpf_SOMI_legacy: (Legacy) Oregon State University Tanguay Lab 120 Hour Post-fertilization zebrafish Assay for Somite Malformation (AID 2283647). A digest of the protocol: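 Read-out: presence or absence of somite malformation in 120 hpf larvae, gain-of-signal relative to DMSO baseline. Embryos lacked chorion (pronase, 4 hpf) and were exposed statically from 6 hpf at 28C; dead larvae not scored.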

A short description of assay [8]: Tanguay_ZF_120hpf_PFIN_legacy: (Legacy) Oregon State University Tanguay Lab 120 Hour Post-fertilization zebrafish Assay for Pectoral Fin Malformation (AID 2283648).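 Further: each larva judged yes or no for fin defect by brightfield with dead larvae skipped.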 An outline of the steps:
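Pectoral fin malformation was recorded as a binary endpoint at 120 hpf in wild-type Tropical 5D larvae, which had been dechorionated and exposed statically from 6 hpf at 28C in 0.64% DMSO. Dead embryos were excluded.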

Assay [9] in a line: Tanguay_ZF_120hpf_CFIN_legacy: (Legacy) Oregon State University Tanguay Lab 120 Hour Post-fertilization zebrafish Assay for Caudal Fin Malformation (AID 2283649). An outline of the steps:
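Binary presence or absence of caudal fin malformation at 120 hpf, read by brightfield microscopy, with DMSO as baseline. Larvae came from 5D wild-type embryos exposed statically from 6 hpf at 28C after pronase dechorionation.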

A short description of assay [10]: Tanguay_ZF_120hpf_PIG_legacy: (Legacy) Oregon State University Tanguay Lab 120 Hour Post-fertilization zebrafish Assay for Pigmentation Malformation (AID 2283650). An outline of the steps:
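Pigment malformation recorded as a binary call at 120 hpf in zebrafish (Tropical 5D) exposed singly from 6 hpf after pronase dechorionation. Static, sealed, 28C exposure, 0.64% DMSO; mortality excludes scoring; positive-direction fit against DMSO.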

A short description of assay [11]: Tanguay_ZF_120hpf_CIRC_legacy: (Legacy) Oregon State University Tanguay Lab 120 Hour Post-fertilization zebrafish Assay for Circulatory Malformation (AID 2283651). An outline of the steps:
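Binary circulatory-malformation call at 120 hpf via brightfield imaging, relative to DMSO controls. Embryos (5D strain, chorion removed) received static, light-shielded exposure at 28C.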

Assay [12] can be described thus: Tanguay_ZF_120hpf_SWIM_legacy: (Legacy) Oregon State University Tanguay Lab 120 Hour Post-fertilization zebrafish Assay for Swim Bladder Malformation (AID 2283654).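 Further: swim bladder malformation in each larva scored yes or no under brightfield.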 An outline of the steps: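 Scoring is binary for swim bladder defects at 120 hpf, by brightfield inspection of zebrafish larvae. Embryos were exposed singly from 6 hpf after pronase dechorionation, at 28C with 0.64% DMSO; mortality excluded scoring.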

A short description of assay [13]: Tanguay_ZF_120hpf_TRUN_legacy: (Legacy) Oregon State University Tanguay Lab 120 Hour Post-fertilization zebrafish Assay for Truncated Body (AID 2283655). An outline of the steps:
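Truncated body is recorded as a binary endpoint at 120 hpf by brightfield imaging of wild-type 5D larvae. Exposure runs statically from 6 hpf at 28C with 0.64% DMSO; embryos dying earlier are not scored.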

Assay [14] is described as follows: Tanguay_ZF_120hpf_NC_legacy: (Legacy) Oregon State University Tanguay Lab 120 Hour Post-fertilization zebrafish Assay for Notochord and Tail Malformation (AID 2283656). An outline of the steps:
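Binary notochord-distortion calls, made by brightfield inspection, form the read-out; activity is fitted in the positive direction against DMSO. Exposure ran statically from 6 to 120 hpf at 28C with 0.64% DMSO.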

The nature of assay [15]: Tanguay_ZF_120hpf_TR_legacy: (Legacy) Oregon State University Tanguay Lab 120 Hour Post-fertilization zebrafish Assay for Touch Response (AID 2283667). An outline of the steps: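 Binary touch-response endpoint in larvae at 120 hpf after static waterborne exposure from embryo stage (28°C, 0.64% DMSO vehicle, 5 uM trimethyltin chloride as positive control); embryos dead at 24 or 120 hpf excluded; fitted as gain versus DMSO.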

The nature of assay [16]: CCTE_Padilla_ZF_144hpf_TERATOSCORE: (Legacy) CCTE's 144 Hour Post-fertilization zebrafish Assay Teratoscore, Padilla Lab (AID 2283679; active means hit-call score of the fitted dose curve at least 0.9, where 1 is the maximum; inactive means score below 0.9;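 further: zebrafish embryos with chorions exposed by immersion from 6-8 hpf to 5 dpf with daily renewal; teratogenicity score from eye scoring of death hatching and malformations at 144 hpf; higher score means more developmental defects relative to DMSO baseline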). An outline of the steps: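 Larvae scored by eye at 144 hpf for death, hatching and malformations after a day in clean Hanks'. Before that, daily-renewed exposure at 80 uM (0.4% DMSO, 26C) from roughly 6-8 hpf through 5 dpf, 4 embryos per chemical.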

A short description of assay [17]: CEETOX_H295R_MTT_cell_viability: Viability Assessment in the CeeTox HT-H295R MTT Assay (AID 2283718; active means hit-call score of the fitted dose curve at least 0.9, where 1 is the maximum; inactive means score below 0.9). An outline of the steps: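 MTT reduction (0.5 mg/ml, 4 h at 37 C; absorbance at 570 and 650 nm) gave viability as background-corrected percent change versus controls. H295R cells had 48 h forskolin (10 uM) prestimulation, then 48 h chemical exposure at 0.1% DMSO.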

Assay [18] can be described thus: STM_H9_CystineISnorm_perc: Stemina devTOX quickPredict H9 human embryonic stem cell (hESC)-based Assay for Cystine (CYSS) Metabolite Biomarker, Normalized (AID 2283713; active means hit-call score of the fitted dose curve at least 0.9, where 1 is the maximum; inactive means score below 0.9). A digest of the protocol:
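Normalized cystine level in conditioned medium from the final 24h of a 72h treatment of pluripotent H9 cells (daily media and compound renewal). Quantified by UPLC-HRMS with C13-labeled internal standard; scaled to median of 0.1% DMSO vehicle wells.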

With `CCCCCCOc1ccc(O)cc1`, the AC50 in [1] is 8.69 µM (active); in assay [2] it was 66.1 µM (active).

For the compound `[O-]/[N+](=N\O)c1ccccc1`, the result in assay [1] and in assay [2] was inactive.

For `CCCCOCCOCCO`, the compound was classed as inactive in assay [3], in [4], in assay [5], in assay [6], in [7] and in assay [8]. Besides, the compound was classed as inactive in assay [9], in assay [10], in assay [11], in assay [12], in assay [13] and in [14]. Also, the result in assay [15] was inactive.

Take `Cc1cccc(O)c1`: the AC50 in assay [1] was 19.6 µM (active). Besides, the result in assay [2] was inactive.

For the compound `CCCCCCCCCCCCOCCOS(=O)(=O)O`, the AC50 in assay [1] is 50.8 µM (active); in [2], 78.3 µM (active).

As for `CC/C(=C(\c1ccccc1)c1ccc(OCCN(C)C)cc1)c1ccccc1`, the call in assay [4], in assay [5], in assay [7], in assay [8], in [9] and in [10] was inactive. Moreover, the result in assay [11], in assay [12], in [13], in assay [14], in assay [1] and in [15] was inactive. For the same compound, the result in assay [17] was inactive. Moreover, the AC50 in [1] was 24.2 µM (active); in [2] it was 8.72 µM (active) and 6.64 µM (active); in assay [16], 1.43 µM (active) and 1.58 µM (active).

In the case of `COc1ccccc1O`, the AC50 in [1] was 21.7 µM (active). In addition, in [2], the result was inactive.

In the case of `O=c1cc[nH]cc1`, the outcome in assay [1] was inactive.

In the case of `CN(C)C(=O)Nc1ccccc1`, the AC50 in assay [1] was 43.8 µM (active).

For `CCCCCCCCOC(=O)c1ccc(O)cc1`, the AC50 in [1] is 52.8 µM (active); in [2] it was 24.4 µM (active).

`c1ccc2scnc2c1`: the AC50 in assay [1] was 56 µM (active) and 16.7 µM (active). Moreover, in assay [2], the compound was classed as inactive.

With `CCCCC/C=C\C=C\C(=O)OCC`, the AC50 was 38.6 µM (active) in assay [1] and 88.6 µM (active) in assay [2].

Regarding `CCc1cccc(O)c1`, the AC50 in [1] was 16.6 µM (active). Moreover, in [2], the compound was classed as inactive.

For `O=C(c1ccc(OCCN2CCCCC2)cc1)c1c(-c2ccc(O)cc2)sc2cc(O)ccc12`, the compound was called inactive in assay [5], in assay [7], in [8], in [9], in assay [11] and in [13]. Also, the compound was called inactive in [14], in assay [1] and in assay [17]. The AC50 in assay [2] was 20 µM (active); in [16] it was 86.8 µM (active).

As for `O=C(O)CS`, the call in [1] and in assay [2] was inactive.

`O=C(O)c1ccccc1O`: the AC50 in [18] is 1490 µM (active).
